# Test results: PubChem BioAssay (EPA / NIEHS)
# Records with an inconclusive call do not appear. Active and inactive are the calls of the source. The calls were made as follows, unless noted: active = hit-call score of the fitted dose curve at least 0.9, where 1 is the maximum; inconclusive = response in the unintended direction; inactive = score below 0.9.
# Legend:
# [1] = CCTE_Mundy_HCI_iCellGluta_NOG_NeuriteLength: CCTE's Neurite Outgrowth Assay in iCellGluta cells for Neurite Length, Mundy Lab (AID 2284318)
# In short: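 Automated high-content imaging of betaIII-tubulin (Alexa Fluor-488) and Hoechst-stained cells gave neurite length, normalized to the DMSO baseline.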
# [2] = IUF_NPC1_cytotoxicity_72hr: Cytotoxicity Assessment at 72 hours in the Leibniz Research Institute for Environmental Medicine (IUF) Neural Progenitor Cell Proliferation Assay (NPC1) (AID 2284332);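 also: rising LDH signal means more cytotoxicity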
# In short: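 Cytotoxicity by LDH membrane-integrity assay on medium supernatants, fluorescence via resazurin reduction, after 3-day single exposure of primary hNPC spheres at 37C, pH 7.2-7.6 with growth factors. Fitted upward against baseline.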
# [3] = CCTE_Mundy_HCI_iCellGluta_NOG_NeuronCount: CCTE's Neurite Outgrowth Assay in iCellGluta cells for Neuron Count, Mundy Lab (AID 2284340);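 also: cells fixed about 48 h after compound addition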
# In short: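 Neuron count read by automated high-content imaging of Hoechst 33342 and betaIII-tubulin/Alexa Fluor-488 labelling in human iPSC glutamatergic neurons. Activity fitted relative to DMSO.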
# [4] = VALA_TUBIPS_Antagonist_TubuleLength: VALA Sciences human iPS-derived Endothelial Tubule Formation (TUBIPS) Antagonist Assay (AID 2284313)
# In short: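 Tubule length was quantified by high-content imaging of CD31- and nuclear-stained cells, with 0.1% DMSO as neutral and 100 uM suramin as inhibition control. Compounds were applied for 3 days, in 10 ng/ml VEGF, to cultures pre-grown 3 days.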
# [5] = VALA_MIGHUV2_Bcatenin: VALA Sciences human Umbilical Vein Endothelial Cell Migration (MIGHUV) Assay, Nuclear Translocation of beta-Catenin after Recovery (AID 2284315)
# In short: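 Nuclear beta-catenin imaged by immunofluorescence with Hoechst counterstain in fixed HUVEC, 24 h after scratch wounding and chemical addition. Six-point concentration-response in triplicate; activity scored as signal increase over 0.1% DMSO vehicle.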
# [6] = VALA_TUBHUV_Antagonist_TubuleLength: VALA Sciences human Umbilical Vein Endothelial Tubule Formation (TUBHUV) Antagonism Assay (AID 2284325)
# In short: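 Tubule length was imaged via CD31 immunofluorescence after a further 3-day compound exposure in 10 ng/ml VEGF, following 3-day pre-culture of HUVEC with HDF at 1:3. Vehicle 0.1% DMSO; suramin (100 uM) inhibition control.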
# [7] = VALA_MIGHUV1_ScratchOnly_WoundArea: VALA Sciences human Umbilical Vein Endothelial Cell Migration (MIGHUV) Assay, Area of Scratch Wound Inhibited Recovery (AID 2284336)
# In short: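 Wound area remaining after 24 h recovery imaged by Hoechst nuclear fluorescence in scratched HUVEC cultures, chemicals added within 30 min of scratching across a 6-point series. Gain of signal fitted against 0.1% DMSO; cytochalasin D positive control.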
# [8] = VALA_TUBHUV_Agonist_TubuleLength: VALA Sciences human Umbilical Vein Endothelial Tubule Formation (TUBHUV) Agonism Assay (AID 2284337)
# In short: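 Tubule length quantified by CD31 immunofluorescence imaging after fixation. HUVEC-HDF co-cultures (1:3) pre-grown 3 days with 10 ng/ml VEGF, then dosed 3 days in VEGF medium; 0.1 % DMSO vehicle baseline.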
# [9] = VALA_TUBIPS_Agonist_CellCount: Viability Assessment in the VALA Sciences human iPS-derived Endothelial Tubule Formation (TUBIPS) Agonism Assay (AID 2284338)
# [10] = TAMU_PeakParms_SingleDonor1434_Asystole: Texas A&M University (TAMU) 1.5-hr Human Induced Pluripotent Stem Cell (iPSC)-derived Cardiomyocytes Calcium (Ca+2) Flux Assay for Cardiotoxicity: Asystole (quiescence of beating) (AID 2284328)
# In short: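 Human iPSC-derived cardiomyocytes (donor 1434) were exposed to 0.2, 1, 10 and 100 uM compound in 0.5% DMSO for 90 min at 37C. Ca2+-dye fluorescence gave average peak frequency; POD is EC95, a 95% beat-rate drop versus DMSO.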
# [11] = system: Brachyury (BRA) Protein Expression, Deisenroth Lab, TBXT (gene 6862); experiment: CCTE_Deisenroth_DEVTOX-GLR_legacy_Bra: (Legacy) CCTE's DevTox GLR-Endo Assay Evaluation of Brachyury (BRA) Protein Expression, Deisenroth Lab (AID 2284329; active = hit-call score of the fitted dose curve at least 0.9, where 1 is the maximum; inactive = score below 0.9)
# In short: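 High-content imaging of fixed RUES2-GLR cells after a 48-hour differentiation with two compound exposures yields percent cells whose Bra signal exceeds pluripotent control median by 5x BMAD; values are baseline-corrected to DMSO.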
# [12] = CCTE_Deisenroth_DEVTOX-GLR_legacy_CellCount: (Legacy) Viability Assessment in CCTE's DevTox GLR-Endo Assay, Deisenroth Lab (AID 2284331; active = hit-call score of the fitted dose curve at least 0.9, where 1 is the maximum; inactive = score below 0.9); conditions: actives raise or lower the signal
# In short: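 Viability is taken from imaged nuclei counts in fixed RUES2-GLR cultures after 48 h of differentiation under two 24 h-spaced chemical exposures, 10 concentrations from 1 nM to 200 uM, gain or loss versus DMSO baseline.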
# [13] = CCTE_Deisenroth_5AR_NBTE_donor: CCTE's 5alpha-reductase NanoBRET Target Engagement Assay […], Deisenroth Lab (AID 2284319; active = hit-call score of the fitted dose curve at least 0.9, where 1 is the maximum; inactive = score below 0.9); conditions: actives raise or lower the signal
# In short: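 SRD5A2-NanoLuc, HEK293T, 20 h expression. Chemical 10 nM - 29.9 uM, 8 conc, duplicate; 3 h preincubation + 2 h testosterone tracer. Nano-Glo substrate plus extracellular NanoLuc inhibitor; donor lum 460 nm. DMSO baseline, bidirectional fit.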
# [14] = CCTE_Deisenroth_5AR_NBTE_acceptor: CCTE's 5alpha-reductase NanoBRET Target Engagement Assay - Autofluorescence Screen, Deisenroth Lab (AID 2284321; active = hit-call score of the fitted dose curve at least 0.9, where 1 is the maximum; inactive = score below 0.9;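 also: compound fluorescence in the acceptor channel under 460 nm excitation flags autofluorescence artifacts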); conditions: actives raise or lower the signal
# In short: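 Autofluorescence counter-screen: chemicals at an assumed nominal 100 uM in DMSO were scanned in three independent runs with 460 nm excitation. Gain or loss of acceptor signal was fitted bidirectionally against DMSO.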
# [15] = system: SRD5A2 (gene 6716); experiment: CCTE_Deisenroth_5AR_NBTE_ratio: CCTE's 5alpha-reductase NanoBRET Target Engagement Assay - Ratio, Deisenroth Lab (AID 2284322; active = hit-call score of the fitted dose curve at least 0.9, where 1 is the maximum; inactive = score below 0.9); conditions: actives raise or lower the signal
# In short: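 HEK293T cells transiently expressing an SRD5A2-NanoLuc fusion (20 h post-transfection) were exposed to test chemical (10 nM - 29.9 uM, 8 points) for 3 h, then testosterone tracer for a further 2 h. Acceptor/donor BRET ratio was fitted bidirectionally against DMSO baseline.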
# [16] = VALA_MIGHUV2_WoundArea: VALA Sciences human Umbilical Vein Endothelial Cell Migration (MIGHUV) Assay, Area of Scratch Wound after Recovery (AID 2284316)
# In short: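 Wound-area endpoint read by fluorescence imaging of Hoechst-stained nuclei after a 24 h recovery period following scratch of HUVEC monolayers (9000 cells/well). Chemicals dosed within 30 min post-scratch, triplicate 6-point series, 0.1% DMSO vehicle; Cytochalasin D positive control.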
# [17] = VALA_MIGHUV1_ScratchOnly_CellCount: Viability Assessment in the VALA Sciences human Umbilical Vein Endothelial Cell Migration (MIGHUV) Assay, Scratch Wound Inhibited Recovery (AID 2284327)
# In short: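 Hoechst-stained nuclei in the scratch wound were counted by high-content imaging after a 24 h recovery period. Scratched HUVEC monolayers received 6-point concentration series, triplicate, in 0.1% DMSO, fit against DMSO.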
# [18] = system: IYD (gene 389434); experiment: CCTE_GLTED_hIYD: CCTE's human Iodotyrosine Deiodinase (xIYD) Inhibition Assay, Great Lakes Toxicology and Ecology Division (GLTED) Lab (AID 2284317);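 also: cell-free human IYD enzyme made in baculovirus insect cells; iodide freed from monoiodotyrosine measured by cerium arsenite color change at 420 nm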
# In short: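 In the IYD assay, iodide released from MIT by insect-cell-expressed human enzyme was quantified after 3 h via Sandell-Kolthoff rate at 420 nm, with plate-wise normalization to MNT and solvent controls.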
# [19] = VALA_MIGHUV2_CellCount: Viability Assessment in the VALA Sciences human Umbilical Vein Endothelial Cell Migration (MIGHUV) Assay, Area of Scratch Wound after Recovery (AID 2284314)
# In short: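 Viability read-out: Hoechst-stained nuclei counted by fluorescence imaging after a 24 h recovery period in fixed, scratched HUVEC plates. Compound was dosed within 30 min of scratching at six concentrations (triplicate); DMSO at 0.1 % served as baseline.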
# [20] = VALA_TUBIPS_Antagonist_CellCount: Viability Assessment in the VALA Sciences human iPS-derived Endothelial Tubule Formation (TUBIPS) Antagonism Assay (AID 2284335)
compound,measurement,setting,value
CCN(CC)C(=O)c1cccc(C)c1,AC50,[1],50.5 µM (active)
same,outcome,[2],inactive
same,outcome,[3],inactive
S=C([S-])NCCNC(=S)[S-].[Mn+2],outcome,[2],inactive
N[C@@H](Cc1cc(I)c(Oc2ccc(O)c(I)c2)c(I)c1)C(=O)O,outcome,[4],inactive
same,outcome,[5],inactive
same,outcome,[6],inactive
same,outcome,[7],inactive
same,outcome,[8],inactive
same,outcome,[9],inactive
c1ccc2[nH]c(-c3cscn3)nc2c1,outcome,[10],inactive
CSC(=O)c1cccc2nnsc12,outcome,[2],inactive
CCCCC(CC)COC(=O)c1ccccc1C(=O)O (stereo not drawn),outcome,[11],inactive
same,AC50,[12],112 µM (active)
CC1(C)C(C=C(Cl)Cl)C1C(=O)OCc1cccc(Oc2ccccc2)c1 (stereo not drawn),outcome,[13],inactive
same,outcome,[14],inactive
same,outcome,[15],inactive
same,outcome,[10],inactive
COCCO,outcome,[10],inactive
S=C(S)NCCNC(=S)S.[Mn+2].[S-]C([S-])=NCCN=C([S-])[S-].[Zn+2],outcome,[4],inactive
same,outcome,[5],inactive
same,outcome,[16],inactive
same,outcome,[1],inactive
same,outcome,[6],inactive
same,outcome,[17],inactive
same,outcome,[2],inactive
same,outcome,[7],inactive
same,outcome,[9],inactive
same,outcome,[3],inactive
CCOC(=O)C(C)Oc1ccc(Oc2nc3ccc(Cl)cc3o2)cc1 (stereo not drawn),outcome,[18],inactive
O=C(O)c1ccccc1,outcome,[13],inactive
same,outcome,[14],inactive
same,outcome,[15],inactive
same,outcome,[10],inactive
same,outcome,[2],inactive
CC(C)(c1ccc(O)cc1)c1ccc(O)cc1,outcome,[4],inactive
same,outcome,[19],inactive
same,outcome,[5],inactive
same,outcome,[16],inactive
same,outcome,[18],inactive
same,AC50,[6],75.1 µM (active)
same,outcome,[10],inactive
same,AC50,[11],49.5 µM (active)
same,AC50,[12],35.6 µM (active)
same,outcome,[2],inactive
same,outcome,[20],inactive
same,outcome,[7],inactive
same,outcome,[9],inactive
CC(=O)[C@H]1CC[C@H]2[C@@H]3CCC4=CC(=O)CC[C@]4(C)[C@H]3CC[C@]12C,outcome,[10],inactive
OB(O)O,outcome,[11],inactive
same,outcome,[12],inactive
CCCN(CCC)C(=O)SCC,outcome,[1],inactive
same,outcome,[2],inactive
same,outcome,[3],inactive
CC(C)CCCCCCc1ccc(O)cc1,outcome,[4],inactive
same,outcome,[19],inactive
same,AC50,[18],48.4 µM (active)
same,outcome,[13],inactive
same,outcome,[14],inactive
same,outcome,[15],inactive
same,outcome,[6],inactive
same,outcome,[7],inactive
same,outcome,[8],inactive
same,outcome,[9],inactive
O=C(Nc1ccc([N+](=O)[O-])cc1Cl)c1cc(Cl)ccc1O,outcome,[13],inactive
same,outcome,[14],inactive
same,outcome,[15],inactive
Cc1nn(C)c(Oc2ccccc2)c1C=NOCc1ccc(C(=O)OC(C)(C)C)cc1,AC50,[1],0.353 µM (active)
same,outcome,[2],inactive
same,AC50,[3],6.47 µM (active)
C#CCOC(=O)[C@@H](C)Oc1ccc(Oc2ncc(Cl)cc2F)cc1,AC50,[1],22 µM (active)
same,outcome,[2],inactive
same,outcome,[3],inactive
